Source: PubChem BioAssay (NCATS)
Inconclusive results are not listed. The source made the active and inactive calls. Calls come from the whole dose curve; as a rule, active = well fitted curve in the direction sought with a large enough effect; inconclusive = small, poorly fitted or top-dose-only effect, or another doubt; inactive = no such curve, though single readings can be large; an effect the other way counts as inactive or inconclusive.

How the values were obtained:
[1] = Cellular Toxicity (caspase-3) Hek293 (AID 664); conditions: HEK293 caspase-3 activation, DMSO = 0%, 100 µM tamoxifen = 100%; at 92.2 µM (top of the series);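 note: cells exposed to compound for 16 h at 37 °C before readout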
How it was run: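 Apoptosis readout: Caspase-Glo 3/7 signal in human HEK293 cells following 16-hour compound incubation. Responses scaled between DMSO baseline and 100 uM tamoxifen.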

[2] = Cellular Toxicity (caspase-3) N2a (AID 665); conditions: Potency: caspase-3 activation;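 note: compound exposure lasted 16 h at 37 °C before readout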
How it was run: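 Concentration-response qHTS: compound-induced caspase-3/7 luminescence in N2a cells (16 h, 37 °C), relative to DMSO and 10 uM staurosporine controls; AC50 obtained using the standard Hill equation.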

[3] = Cellular Toxicity (caspase-3) NIH 3T3 (AID 666);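 note: caspase signal read after 16 h compound exposure; 0% = DMSO basal and 100% = 100 µM tamoxifen stimulation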
How it was run: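 Activity: caspase-3/7 induction, NIH 3T3 cells, 16 hr treatment at 37°C, luminescent Caspase-Glo detection; AC50 via Hill equation.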

[4] = Cellular Toxicity (caspase-3) Renal Proximal Tubule (AID 667);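 note: cells exposed to compound for 16 hours at 37 °C before detection; 0% = DMSO basal and 100% = 10 µM staurosporine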
How it was run: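 In qHTS format, rat primary proximal tubule cells seeded at 1000 per well are exposed to compounds for 16 hours at 37 °C. An increase in Caspase-Glo 3/7 luminescence indicates caspase activation.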

[5] = target: Cytochrome P450 3A4 (Homo sapiens) (UniProt P08684); experiment: qHTS Assay for Inhibitors and Substrates of Cytochrome P450 3A4 (AID 884); note: % is set by controls: 0 for no effect and ±100 for the full control effect; nearly all actives have a fitted effect of over 50% in size
How it was run: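 Luminescent readout of luciferin produced by CYP3A4 (20 nM) dealkylation of Luciferin-PPXE, 25 uM (its KM). NADPH-driven reaction ran 60 min at RT after 10 min compound preincubation; data scaled to 57 uM ketoconazole as 100% inhibition.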

[6] = Cell Viability - LYMP2-001 (AID 921);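 note: 0% = DMSO only and full inhibition = tetraoctylammonium bromide control wells; nearly all actives have a fitted effect of over 70% in size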
How it was run: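 qHTS, 1536-well; lymphoblastoid cells, 24 hr compound, 37 C; ATP by CellTiter-Glo, 30 min RT; luminescence; Hill-fit AC50.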

[7] = MultiTox-Fluor Cytotoxicity Assay - LYMP1-001 - Dead Cells (AID 946);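 note: 0% = DMSO and 100% = tetraoctylammonium bromide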
How it was run: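 AC50 from Hill fit of concentration-response; data normalized to DMSO (basal) and 15 uM tetraoctylammonium bromide (100%). LYMP1-001 lymphoblastoid cells, 2500/well, 16 hr compound at 37 C; dead-cell protease fluorescence, Ex/Em 485/520.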

[8] = MultiTox-Fluor Cytotoxicity Assay - LYMP1-001 - Live Cells (AID 947);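 note: 0% = DMSO only and full inhibition = tetraoctylammonium bromide control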
[9] = Cell Viability - LYMP1-002 - Assay at 16 hr (AID 948);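 note: 0% = DMSO alone and full effect = 92 µM tetraoctylammonium bromide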
How it was run: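 Acute cytotoxicity is scored as a concentration-dependent fall in intracellular ATP in a human lymphoblastoid line (LYMP1-002) after 16 hr compound exposure at 37 C, measured by luciferase luminescence.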

[10] = MultiTox-Fluor Cytotoxicity Assay - LYMP1-002 - Live Cells (AID 955); note: % is set by controls: 0 for no effect and ±100 for the full control effect
How it was run: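 In this qHTS viability format, lymphoblastoid cells (LYMP1-002, human) received compound for 16 hr at 37 C. Fluorogenic GF-AFC cleavage by viable cells was detected at 405/510 nm after 1 h at room temperature.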

[11] = MultiTox-Fluor Cytotoxicity Assay - LYMP1-002 - Dead Cells (AID 960);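 note: 0% = DMSO and 100% = tetraoctylammonium bromide; nearly all actives have a fitted effect of over 60% in size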
How it was run: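 Concentration-dependent increases in membrane-leaked protease activity are quantified in LYMP1-002 cells after 16 hr treatment; values are normalized against DMSO and tetraoctylammonium bromide (15 uM) controls and AC50 derived by Hill modeling.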

[12] = MultiTox-Fluor Cytotoxicity Assay - LYMP1-003 - Live Cells (AID 962);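 note: 0% = DMSO only and full loss = 92 µM tetraoctylammonium bromide; cytotoxic hits lower the live-cell protease signal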
How it was run: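 Human lymphoblastoid line LYMP1-003 in complete culture medium, treated 16 hr with titrated compounds. Viable cells quantified via cell-permeant GF-AFC substrate fluorescence; AC50 derived by Hill fitting.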

[13] = Cell Viability - LYMP1-003 - Assay at 24 hr (AID 963);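 note: plate controls were DMSO only for no effect and tetraoctylammonium bromide positive control for full effect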
How it was run: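 The lymphoblastoid line was treated with titrated compounds for 24 hours, and viable cell number estimated from luciferase-based ATP luminescence.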

[14] = Cell Viability - LYMP1-003 - Assay at 40 hr (AID 964); note: % is set by controls: 0 for no effect and ±100 for the full control effect; nearly all actives have a fitted effect of over 60% in size
How it was run: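 Acute toxicity is scored as a concentration-dependent loss of intracellular ATP in LYMP1-003 cells (2500/well, complete medium) after 40 hr at 37 C, measured by CellTiter-Glo luminescence; AC50 values derive from standard Hill modelling.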

[15] = Cell Viability - LYMP2-003 (AID 965);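 note: cells exposed to compounds for 24 h before reading; 0% = DMSO only and full effect = 92 µM tetraoctylammonium bromide; nearly all actives have a fitted effect of over 50% in size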
How it was run: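 Acute cytotoxicity is scored as a concentration-dependent drop in intracellular ATP, measured by luciferase luminescence in human lymphoblastoid cells treated for 24 hours at 37 C. AC50 values derive from Hill-equation modelling.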

[16] = Cell Viability - LYMP2-004 (AID 966);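 note: plate controls were DMSO only for no effect and tetraoctylammonium bromide control for full effect; nearly all actives have a fitted effect of over 65% in size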
How it was run: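 Viable-cell number estimated from ATP luminescence (CellTiter-Glo) in 2500 human lymphoblastoid cells/well after 24 hr at 37 C with compound. AC50 fitted to the standard Hill equation.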

[17] = Cell Viability - LYMP2-005 (AID 967);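 note: plate controls were DMSO only for no effect and 92 µM tetraoctylammonium bromide control for full effect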
How it was run: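 qHTS viability screen in LYMP2-005 cells: 24 h at 37 C with compound, ATP luminescence via CellTiter-Glo, AC50 from Hill curves.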

[18] = Cell Viability - LYMP2-009 (AID 968);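 note: 0% = DMSO alone and the full-kill end = tetraoctylammonium bromide at 92 µM; nearly all actives have a fitted effect of over 55% in size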
[19] = Cell Viability - LYMP2-011 (AID 969);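 note: 0% = DMSO only and full inhibition = 92 µM tetraoctylammonium bromide; nearly all actives have a fitted effect of over 60% in size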
How it was run: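 Cells seeded at 2500 per well rest 5 hr before compound addition, then incubate 24 hr at 37 C. CellTiter-Glo reagent is added for 30 min at room temperature before luminescence detection.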

[20] = Cell Viability - LYMP2-013 (AID 970);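 note: 0% = DMSO only and full inhibition = tetraoctylammonium bromide control; nearly all actives have a fitted effect of over 55% in size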
How it was run: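 In complete culture medium, human lymphoblastoid cells were dosed for 24 hr at 37 C, with tetraoctylammonium bromide (6.4pM to 92 uM) as positive control. Viability reflects luciferase-based ATP signal; AC50 derived from concentration-response curves.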

[21] = Cell Viability - LYMP2-015 (AID 971);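 note: 0% = DMSO only and full effect = 92 µM tetraoctylammonium bromide; nearly all actives have a fitted effect of over 55% in size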
How it was run: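 AC50 values reflect Hill-model fits of ATP-based luminescence (CellTiter-Glo) from a human lymphoblastoid line, 2500 cells/well, treated 24 hr at 37 C.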

[22] = Cell Viability - LYMP2-017 (AID 972);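 note: cells exposed to compound for 24 hours at 37 °C; % is set by controls: 0 for no effect and ±100 for the full control effect; nearly all actives have a fitted effect of over 55% in size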
How it was run: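 In this qHTS format, lymphoblastoid cells in complete medium receive test compound for a day at 37 C before ATP content is quantified by luciferase luminescence. Reported AC50 figures come from standard Hill-equation curve fitting.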

Sequence of Cytochrome P450 3A4 (Homo sapiens) (P08684 whole entry, looked up): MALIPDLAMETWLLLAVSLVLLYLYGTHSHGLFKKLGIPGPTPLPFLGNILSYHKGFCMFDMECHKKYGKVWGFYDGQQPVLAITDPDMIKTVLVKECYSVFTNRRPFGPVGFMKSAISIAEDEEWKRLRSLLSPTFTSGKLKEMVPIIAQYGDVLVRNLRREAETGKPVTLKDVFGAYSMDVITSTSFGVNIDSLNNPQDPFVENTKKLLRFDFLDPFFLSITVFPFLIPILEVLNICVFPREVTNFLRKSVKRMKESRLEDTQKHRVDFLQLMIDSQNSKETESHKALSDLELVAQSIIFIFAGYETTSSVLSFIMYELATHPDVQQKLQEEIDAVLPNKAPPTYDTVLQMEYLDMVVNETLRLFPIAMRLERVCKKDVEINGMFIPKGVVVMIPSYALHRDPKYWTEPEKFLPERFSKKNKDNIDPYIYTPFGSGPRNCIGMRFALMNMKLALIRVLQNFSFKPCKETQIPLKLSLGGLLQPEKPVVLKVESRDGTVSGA

CCCCCC/C(C=O)=C\c1ccccc1
inactive: caspase-3 activation [1] 2.43% | Potency [2] | Potency [3] | outcome [4] | Potency [5] | Potency [6] | Potency [7] | Potency [8] | Potency [9] | Potency [10] | Potency [11] | Potency [12] | Potency [13] | Potency [14] | Potency [15] | Potency [16] | Potency [17] | Potency [18] | Potency [19] | Potency [20] | Potency [21] | Potency [22]
